Experiments:
Assay in all cases: log2 ratio of Biotin-Ahx-Ub-VS probe labelling (fragment/DMSO); higher = less target engagement (more negative = stronger competition), active = hit call of the paper (q ≤ 0.05, log2 ratio ≤ -1)
Settings in all cases: compound concentration: 200 uM; treatment time: 3 h
[1] = target: T1, ALG13 (UniProt Q9NP73)
T1 sequence (whole entry): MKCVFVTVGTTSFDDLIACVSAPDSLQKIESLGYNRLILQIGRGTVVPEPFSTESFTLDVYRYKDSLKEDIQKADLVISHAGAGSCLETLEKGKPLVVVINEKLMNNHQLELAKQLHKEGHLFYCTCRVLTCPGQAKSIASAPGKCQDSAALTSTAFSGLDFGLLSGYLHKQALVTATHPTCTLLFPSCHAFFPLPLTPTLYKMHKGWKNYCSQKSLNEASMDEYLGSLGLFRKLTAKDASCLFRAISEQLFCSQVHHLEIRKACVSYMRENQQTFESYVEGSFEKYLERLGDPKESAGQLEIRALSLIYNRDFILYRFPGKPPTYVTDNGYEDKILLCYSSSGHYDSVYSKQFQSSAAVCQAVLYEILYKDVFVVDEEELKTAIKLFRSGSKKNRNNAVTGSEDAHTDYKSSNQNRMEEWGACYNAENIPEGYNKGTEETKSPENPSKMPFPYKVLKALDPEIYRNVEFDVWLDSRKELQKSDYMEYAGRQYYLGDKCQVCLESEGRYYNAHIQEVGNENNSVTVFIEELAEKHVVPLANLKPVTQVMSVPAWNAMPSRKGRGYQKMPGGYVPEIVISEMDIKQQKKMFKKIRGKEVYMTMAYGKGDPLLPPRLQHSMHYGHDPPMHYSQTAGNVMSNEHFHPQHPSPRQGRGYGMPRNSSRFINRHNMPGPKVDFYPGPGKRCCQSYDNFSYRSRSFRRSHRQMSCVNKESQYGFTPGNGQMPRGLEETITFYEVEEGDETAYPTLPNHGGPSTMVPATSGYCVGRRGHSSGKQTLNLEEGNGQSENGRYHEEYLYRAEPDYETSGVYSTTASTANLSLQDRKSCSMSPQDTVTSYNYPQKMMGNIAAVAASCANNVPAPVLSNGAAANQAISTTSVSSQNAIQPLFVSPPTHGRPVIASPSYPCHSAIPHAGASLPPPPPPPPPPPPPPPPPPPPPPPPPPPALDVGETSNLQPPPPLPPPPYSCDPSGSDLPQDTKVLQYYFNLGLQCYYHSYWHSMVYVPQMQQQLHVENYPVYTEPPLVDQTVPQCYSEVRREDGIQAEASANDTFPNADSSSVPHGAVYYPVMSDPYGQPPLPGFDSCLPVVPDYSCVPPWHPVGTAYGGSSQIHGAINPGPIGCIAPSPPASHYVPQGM
Summary of the method: (§1)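 Fragment (200 µM) or vehicle was incubated for 3 h with triplicate HEK293T lysate samples of 495 µg, which were then treated with Biotin-Ahx-Ub-VS at 0.5 µM final for 1 h. Labelled DUBs were enriched on NeutrAvidin, digested with LysC and trypsin, and analysed by diaPASEF LC-MS/MS. Values are average log2 fragment/vehicle ratios from an unpaired t-test on global-median-normalised Spectronaut label-free quantities, using proteins with ≥2 unique peptides.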

[2] = target: ATXN3 (UniProt P54252)
Sequence of ATXN3 (P54252 whole entry): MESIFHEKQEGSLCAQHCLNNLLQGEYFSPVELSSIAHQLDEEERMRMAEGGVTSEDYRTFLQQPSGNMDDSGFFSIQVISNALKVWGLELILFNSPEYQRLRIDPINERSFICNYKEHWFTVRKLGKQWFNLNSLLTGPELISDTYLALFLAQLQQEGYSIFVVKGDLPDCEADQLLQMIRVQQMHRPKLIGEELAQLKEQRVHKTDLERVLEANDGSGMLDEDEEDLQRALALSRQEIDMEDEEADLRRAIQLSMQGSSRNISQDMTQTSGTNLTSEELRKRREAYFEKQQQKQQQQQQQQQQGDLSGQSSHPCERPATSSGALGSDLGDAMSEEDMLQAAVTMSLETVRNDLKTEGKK
Summary of the method: as §1

[3] = target: T2, BAP1 (UniProt Q92560)
T2 sequence (whole entry): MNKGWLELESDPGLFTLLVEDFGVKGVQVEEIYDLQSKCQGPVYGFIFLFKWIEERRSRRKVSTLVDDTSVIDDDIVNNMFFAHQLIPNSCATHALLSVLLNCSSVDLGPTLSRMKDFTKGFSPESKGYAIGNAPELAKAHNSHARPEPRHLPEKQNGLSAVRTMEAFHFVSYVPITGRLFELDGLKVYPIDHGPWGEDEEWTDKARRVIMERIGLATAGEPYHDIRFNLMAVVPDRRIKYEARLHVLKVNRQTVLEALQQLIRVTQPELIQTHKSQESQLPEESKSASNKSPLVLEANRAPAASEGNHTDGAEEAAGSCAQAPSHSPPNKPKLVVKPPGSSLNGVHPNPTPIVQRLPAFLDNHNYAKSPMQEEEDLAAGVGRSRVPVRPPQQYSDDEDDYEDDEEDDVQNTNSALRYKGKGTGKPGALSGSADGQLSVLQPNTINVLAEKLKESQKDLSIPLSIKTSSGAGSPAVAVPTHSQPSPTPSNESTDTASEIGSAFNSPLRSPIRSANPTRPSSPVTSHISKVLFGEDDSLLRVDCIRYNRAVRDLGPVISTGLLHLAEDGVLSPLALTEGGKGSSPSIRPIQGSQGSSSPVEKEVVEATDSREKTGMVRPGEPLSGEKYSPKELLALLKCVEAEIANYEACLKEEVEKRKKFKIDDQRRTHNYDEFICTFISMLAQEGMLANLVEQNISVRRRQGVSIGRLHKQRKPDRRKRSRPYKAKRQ
Summary of the method: as §1

[4] = target: EIF3F (UniProt O00303)
Sequence of EIF3F (O00303 whole entry): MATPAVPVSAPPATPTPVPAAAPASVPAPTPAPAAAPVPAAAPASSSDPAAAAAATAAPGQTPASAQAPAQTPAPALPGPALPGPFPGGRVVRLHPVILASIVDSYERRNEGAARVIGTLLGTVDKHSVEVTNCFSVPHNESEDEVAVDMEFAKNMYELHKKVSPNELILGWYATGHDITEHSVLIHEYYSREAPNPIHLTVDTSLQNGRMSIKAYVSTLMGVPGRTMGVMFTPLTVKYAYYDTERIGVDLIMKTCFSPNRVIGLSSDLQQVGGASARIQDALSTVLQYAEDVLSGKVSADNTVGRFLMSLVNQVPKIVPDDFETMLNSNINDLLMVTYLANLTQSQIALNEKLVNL
Summary of the method: as §1

[5] = target: EIF3H (UniProt O15372)
Sequence of EIF3H (O15372 whole entry): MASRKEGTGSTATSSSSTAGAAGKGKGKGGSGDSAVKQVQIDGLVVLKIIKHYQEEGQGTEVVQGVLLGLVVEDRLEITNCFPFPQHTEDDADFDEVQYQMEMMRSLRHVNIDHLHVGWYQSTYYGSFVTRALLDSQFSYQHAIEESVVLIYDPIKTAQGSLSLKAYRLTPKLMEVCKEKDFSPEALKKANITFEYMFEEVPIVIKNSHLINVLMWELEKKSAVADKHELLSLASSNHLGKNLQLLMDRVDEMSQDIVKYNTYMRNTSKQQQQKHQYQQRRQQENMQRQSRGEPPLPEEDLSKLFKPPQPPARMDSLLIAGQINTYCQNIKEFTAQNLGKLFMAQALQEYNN
Summary of the method: as §1

[6] = target: T3, FAM105A (UniProt Q9NUU6)
T3 sequence (whole entry): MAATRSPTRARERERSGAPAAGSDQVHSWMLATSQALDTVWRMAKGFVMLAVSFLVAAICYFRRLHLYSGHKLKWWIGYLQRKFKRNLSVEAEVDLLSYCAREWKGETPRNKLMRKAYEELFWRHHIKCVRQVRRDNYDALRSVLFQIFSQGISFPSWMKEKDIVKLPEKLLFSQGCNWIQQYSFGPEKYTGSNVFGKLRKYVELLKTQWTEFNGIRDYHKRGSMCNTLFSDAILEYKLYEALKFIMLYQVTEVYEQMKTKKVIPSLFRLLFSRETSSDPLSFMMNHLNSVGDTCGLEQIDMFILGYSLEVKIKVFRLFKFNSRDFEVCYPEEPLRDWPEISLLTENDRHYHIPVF
Summary of the method: as §1

[7] = target: OTUB1 (UniProt Q96FW1)
Sequence of OTUB1 (Q96FW1 whole entry): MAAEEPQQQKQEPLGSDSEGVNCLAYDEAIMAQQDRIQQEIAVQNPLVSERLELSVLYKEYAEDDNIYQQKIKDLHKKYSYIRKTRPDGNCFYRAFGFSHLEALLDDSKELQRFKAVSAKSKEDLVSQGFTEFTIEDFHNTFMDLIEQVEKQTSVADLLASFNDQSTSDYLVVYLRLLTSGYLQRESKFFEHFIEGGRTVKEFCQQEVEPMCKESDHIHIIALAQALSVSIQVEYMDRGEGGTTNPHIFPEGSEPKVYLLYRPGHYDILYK
Summary of the method: as §1

[8] = target: T4, OTUD4 (UniProt Q01804)
T4 sequence (whole entry): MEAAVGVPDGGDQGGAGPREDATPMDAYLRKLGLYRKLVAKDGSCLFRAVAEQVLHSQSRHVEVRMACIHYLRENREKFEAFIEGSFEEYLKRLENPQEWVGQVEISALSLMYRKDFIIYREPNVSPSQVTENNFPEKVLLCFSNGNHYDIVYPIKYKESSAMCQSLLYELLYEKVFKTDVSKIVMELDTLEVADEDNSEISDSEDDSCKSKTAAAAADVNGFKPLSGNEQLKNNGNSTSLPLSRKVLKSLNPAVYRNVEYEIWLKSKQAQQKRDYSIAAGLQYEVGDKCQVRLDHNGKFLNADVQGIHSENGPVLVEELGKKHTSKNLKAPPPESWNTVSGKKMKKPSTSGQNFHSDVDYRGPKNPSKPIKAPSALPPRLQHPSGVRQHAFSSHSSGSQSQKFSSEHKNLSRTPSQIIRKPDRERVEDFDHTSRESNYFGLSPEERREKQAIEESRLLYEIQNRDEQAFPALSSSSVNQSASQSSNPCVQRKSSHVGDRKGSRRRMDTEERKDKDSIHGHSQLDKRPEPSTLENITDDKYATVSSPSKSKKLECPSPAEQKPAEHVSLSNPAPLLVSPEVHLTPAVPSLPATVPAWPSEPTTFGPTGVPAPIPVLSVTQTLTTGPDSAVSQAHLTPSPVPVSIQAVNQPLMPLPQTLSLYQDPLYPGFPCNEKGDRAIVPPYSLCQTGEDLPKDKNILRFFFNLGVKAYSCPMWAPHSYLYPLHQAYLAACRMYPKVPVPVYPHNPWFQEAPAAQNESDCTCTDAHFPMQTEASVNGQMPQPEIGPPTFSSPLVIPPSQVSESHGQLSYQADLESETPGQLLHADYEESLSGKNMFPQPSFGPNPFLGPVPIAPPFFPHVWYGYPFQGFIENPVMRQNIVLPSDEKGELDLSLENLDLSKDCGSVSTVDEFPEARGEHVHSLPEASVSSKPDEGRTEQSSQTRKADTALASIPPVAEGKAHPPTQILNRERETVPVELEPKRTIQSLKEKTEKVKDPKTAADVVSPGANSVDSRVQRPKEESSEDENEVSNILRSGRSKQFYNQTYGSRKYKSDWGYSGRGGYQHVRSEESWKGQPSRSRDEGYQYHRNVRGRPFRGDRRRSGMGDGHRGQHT
Summary of the method: as §1

[9] = target: T5, OTUD5 (UniProt Q96G74)
T5 sequence (whole entry): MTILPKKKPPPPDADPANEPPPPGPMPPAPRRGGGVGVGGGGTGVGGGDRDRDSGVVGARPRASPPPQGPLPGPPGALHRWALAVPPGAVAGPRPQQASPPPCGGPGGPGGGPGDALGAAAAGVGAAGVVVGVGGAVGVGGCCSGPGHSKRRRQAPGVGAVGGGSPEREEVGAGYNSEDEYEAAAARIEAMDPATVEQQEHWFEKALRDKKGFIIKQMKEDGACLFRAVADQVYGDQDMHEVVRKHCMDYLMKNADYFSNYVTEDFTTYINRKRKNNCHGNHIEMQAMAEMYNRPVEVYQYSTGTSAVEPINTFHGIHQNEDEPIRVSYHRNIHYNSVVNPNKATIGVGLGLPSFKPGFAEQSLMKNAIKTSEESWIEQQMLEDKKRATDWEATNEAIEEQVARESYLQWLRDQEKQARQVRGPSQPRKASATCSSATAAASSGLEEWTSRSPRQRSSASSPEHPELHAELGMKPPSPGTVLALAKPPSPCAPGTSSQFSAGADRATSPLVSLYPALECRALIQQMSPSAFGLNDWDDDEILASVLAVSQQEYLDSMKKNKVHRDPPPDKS
Summary of the method: as §1

Measured: log2 ratio of Biotin-Ahx-Ub-VS probe labelling

CN(CCC(O)c1ccc(Br)cc1)C(=O)CCl (centres undefined)
active: [3] -2.04
inactive: [1] -0.222 | [2] -0.473 | [4] -0.372 | [5] 0.178 | [6] 0.138 | [7] -0.231 | [8] -0.192 | [9] -0.354
